Screening results deposited in PubChem BioAssay by National Center for Advancing Translational Sciences (NCATS).
TDP1 cell CPT – qHTS for Inhibitors of human tyrosyl-DNA phosphodiesterase 1 (TDP1): qHTS in cells in presence of CPT. chicken DT40 Tdp1-/-;hTDP1 cells + 20 nM CPT, ATP luminescence, 48 h. Potency, µM (titrated, usually from 46.2 µM), inactives show top-dose activity change, negative = growth inhibition, actives largely listed as inhibitors. actives 12% (n = 420,000). AID 686979, 2013; also: potency is read from the fitted curve at half-maximal effect; nearly all actives have a fitted effect of over 55% in size
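Chicken DT40 Tdp1-/- cells stably complemented with human TDP1 were seeded at 400 cells/well in medium containing 20 nM camptothecin, exposed to pin-transferred compounds, and grown at 37 °C for at least 48 hr. Viability was read as ATP luminescence.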
TDP1 inh – qHTS Assay for Inhibitors of Tyrosyl-DNA Phosphodiesterase (TDP1) | AID 485290, 2010 | actives 0.28% (n = 350,000) | Potency, µM (titrated, usually from 130 µM), for inactives: top-dose activity change, negative = inhibition, usual class: inhibitors | recombinant TDP1, AlphaScreen DNA substrate cleavage | Tyrosyl-DNA phosphodiesterase 1 (Homo sapiens), Q9NUW8; also: potency is read from the fitted curve at half-maximal effect; nearly all actives have a fitted effect of over 40% in size
Target sequence (Q9NUW8 whole entry, looked up): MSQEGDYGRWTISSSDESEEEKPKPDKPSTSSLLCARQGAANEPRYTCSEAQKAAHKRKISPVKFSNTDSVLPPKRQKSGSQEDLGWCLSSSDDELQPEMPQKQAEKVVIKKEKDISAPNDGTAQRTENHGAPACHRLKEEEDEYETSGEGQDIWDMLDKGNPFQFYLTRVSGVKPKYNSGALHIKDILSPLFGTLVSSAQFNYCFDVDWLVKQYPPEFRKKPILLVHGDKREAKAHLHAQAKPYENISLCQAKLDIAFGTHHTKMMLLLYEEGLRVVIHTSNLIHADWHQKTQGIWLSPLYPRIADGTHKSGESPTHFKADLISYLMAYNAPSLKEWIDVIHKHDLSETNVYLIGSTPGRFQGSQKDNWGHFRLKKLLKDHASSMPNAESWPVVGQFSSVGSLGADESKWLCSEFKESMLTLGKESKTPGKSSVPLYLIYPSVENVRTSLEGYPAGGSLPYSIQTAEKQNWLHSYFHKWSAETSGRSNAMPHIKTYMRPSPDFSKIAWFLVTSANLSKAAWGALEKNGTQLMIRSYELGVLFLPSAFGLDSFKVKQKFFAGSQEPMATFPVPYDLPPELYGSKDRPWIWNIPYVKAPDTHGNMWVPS
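Recombinant E. coli-expressed Tdp1 (1 nM) preincubated with compound 15 min at RT, then 5'-biotin/3'-phosphotyrosine-FITC DNA substrate (15 nM) added for 5 min. AlphaScreen beads (10 ug/ml) added, 10 min RT; tyrosine-FITC cleavage read as signal loss.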
ELG1 repair inh – qHTS screen for small molecules that inhibit ELG1-dependent DNA repair in human embryonic kidney (HEK293T) cells expressing luciferase-tagged ELG1 | HEK293T ELG1-luciferase reporter, luminescence, 16 h; DNA damage induced by 5-fluorouridine | Potency, µM (doses to about 46.1 µM), for the others: top-dose activity change, negative = inhibition, most hits filed as inhibitors | actives 2.3% (n = 330,000) | AID 504467, 2011; also: potency is read from the fitted curve at half-maximal effect; nearly all actives have a fitted effect of over 55% in size
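HEK293T cells expressing luciferase-tagged ELG1 (2,000/well) received 5-Fluorouridine plus compound or DMSO for 16 hr at 37 °C. Luciferase was read by ONE-Glo luminescence after 30 min at room temperature.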
IL1B secr inh – qHTS for Inhibitors of Inflammasome Signaling: IL-1-beta AlphaLISA Primary Screen; THP-1 LPS/ATP IL-1B secretion, AlphaLISA, 16 h; hits give low values; activity change, % at 57.5 µM; actives 4.7% (n = 360,000); AID 743279, 2014; in the data active = activity change below about -50%; inconclusive = mostly about -30% to -49%
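THP-1 cells pretreated 1 hr with compounds (up to 57.5 uM final), then stimulated with LPS (250 ng/mL final) plus ATP (1.25 mM final); secreted IL-1B measured by AlphaLISA after 16 hr, decreased signal indicating inhibition.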
Giardia kill – Small Molecules that selectively kill Giardia lamblia: qHTS; Giardia lamblia trophozoite viability; activity change, % at 7.66 µM, hits read low; actives 0.15% (n = 340,000); AID 540267, 2011; in the data active = activity change below about -80%; inconclusive = between about -30% and that limit;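 also: parasites exposed to compound for two days anaerobically before the ATP read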
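Luminescent ATP signal served as the viability read-out, measured 15-30 min after adding ATP detection reagent to trophozoites that had been incubated with compounds for 48 hrs at 37 deg C anaerobically at 100 cells/well.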
TDP1 cell noCPT – qHTS for Inhibitors of human tyrosyl-DNA phosphodiesterase 1 (TDP1): qHTS in cells in absence of CPT | DT40 Tdp1-/- hTDP1 cells, no CPT, ATP luminescence, 48 h | Potency, µM (titrated, usually from 46.2 µM), without a hit: top-dose activity change, negative = growth inhibition, usual class: inhibitors | actives 15% (n = 420,000); also: potency is read from the fitted curve at half-maximal effect; nearly all actives have a fitted effect of over 55% in size
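DT40 Tdp1-/-;hTDP1 cells, no CPT (DMSO vehicle only), 400 cells/well; compounds pin-transferred; ≥48 hr, 37 °C; CellTiter-Glo 30 min RT dark, luminescence read.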
Numbers without * were called inactive; [ ] = another dose, or the depositor's remark. Rows were chosen to be rich in hits. Some 19% of all compounds tested hit in one or more screens of this group. Unless noted, calls follow the shape of the dose curve; as a rule, active = well fitted curve in the direction sought with a large enough effect; inconclusive = small, poorly fitted or top-dose-only effect, or another doubt; inactive = no such curve, though single readings can be large; an effect the other way counts as inactive or inconclusive. % is scaled to controls: 0 for no effect and ±100 for the full control effect.

What do the screens show for `O=C(Nc1ccccc1C(=O)NC1CCCCC1)c1ccccc1`?
TDP1 cell CPT: inconclusive; TDP1 inh: -2%; ELG1 repair inh: inconclusive; IL1B secr inh: -21; Giardia kill: -6; TDP1 cell noCPT: inconclusive

What do the screens show for `COc1ccccc1CNC(=O)C1CCN(Cc2cc3ccccc3n2Cc2cccc(C)c2)CC1`?
TDP1 cell CPT: 13µM*; TDP1 inh: 0%; TDP1 cell noCPT: 18µM*

Results for COc1ccc(NC(=O)Cn2c(=O)n(CCCC(=O)NCc3ccccc3OC)c(=O)c3ccccc32)cc1Cl ?
TDP1 cell CPT: inconclusive; TDP1 inh: 5%; TDP1 cell noCPT: -21%

How did O=C(NCc1ccc2c(c1)OCO2)c1ccc2c(c1)N(Cc1ccc(F)cc1)C(=O)c1ccccc1S2=O (stereo unspecified) do in these assays?
TDP1 cell CPT: -18%; TDP1 inh: 2%; TDP1 cell noCPT: -13%

How did Cc1nn(-c2ccc(Cl)cc2)c(NC(=O)C(C)C)c(-c2ccccc2)c1=O do in these assays?
TDP1 cell CPT: 14%; ELG1 repair inh: 7%; IL1B secr inh: 13; Giardia kill: -13; TDP1 cell noCPT: 0%

Results for CCOc1ccc(NC(=O)CSc2nc3ccccc3nc2N2CCCC2)cc1 ?
TDP1 cell CPT: inconclusive; ELG1 repair inh: -8%; IL1B secr inh: -12; Giardia kill: 41; TDP1 cell noCPT: 16µM*

Results for Cc1c(C=O)ccc(N(C)C)c1C ?
TDP1 cell CPT: 12%; TDP1 cell noCPT: -11%

How did Cc1ccccc1-c1noc(-c2cc(-c3ccc(F)cc3)n[nH]2)n1 do in these assays?
TDP1 cell CPT: 21µM*; TDP1 inh: 5%; TDP1 cell noCPT: 23µM*

How did CCOc1ccc(-c2noc(CSc3nnc(Cc4ccccc4)n3-c3cccc(C)c3)n2)cc1 do in these assays?
TDP1 cell CPT: 18µM*; TDP1 inh: 9%; TDP1 cell noCPT: 13µM*

How did O=C(Nc1ccc(SC(F)(F)F)cc1)c1ccccn1 do in these assays?
TDP1 cell CPT: -10%; TDP1 inh: -5%; ELG1 repair inh: inconclusive; IL1B secr inh: 1; Giardia kill: -25; TDP1 cell noCPT: inconclusive

How did CC(C)(C)[C@@H]1COC(=O)[C@H](Cc2ccc(F)cc2)CC/C=C\C[C@H](CC(=O)N(CCO)Cc2ccccc2)C(=O)N1 do in these assays?
TDP1 cell CPT: 9.2µM*; TDP1 inh: 1%; ELG1 repair inh: inconclusive; IL1B secr inh: inconclusive; Giardia kill: 5; TDP1 cell noCPT: 9.2µM*

Results for c1ccc(-c2nnc3sc(-c4cc5ccccc5o4)nn23)cc1 ?
TDP1 cell CPT: 16µM*; TDP1 inh: 3%; ELG1 repair inh: 0%; IL1B secr inh: -29; Giardia kill: -5; TDP1 cell noCPT: inconclusive

Results for COc1ccc(Cl)cc1C(=O)NNC(=O)CSc1nncn1C ?
TDP1 cell CPT: 23%; TDP1 inh: -2%; ELG1 repair inh: 0%; IL1B secr inh: 13; Giardia kill: 6; TDP1 cell noCPT: 0%

Results for CCn1cc(C(=O)NCCCN2CCN(C)CC2)c(=O)c2cc(S(=O)(=O)N3CCc4ccccc4C3)ccc21 ?
TDP1 cell CPT: -14%; TDP1 inh: 3%; ELG1 repair inh: inconclusive; IL1B secr inh: -13; Giardia kill: 32; TDP1 cell noCPT: -4%
